The source of these data is PubChem BioAssay AID1347076 (National Center for Advancing Translational Sciences (NCATS), 2019).

The campaign covered roughly 400,000 compounds. About 13,000 (3.2%) were called active. A call without a number means that no potency is given here. Roughly 18% stayed inconclusive and do not appear here. The call rests on the fitted dose curve; in most records, active means well fitted cell-killing curve with a large enough effect; inconclusive means small, poorly fitted or top-dose-only effect, or effect the other way; inactive means flat fitted curve, though single readings scatter. The sample as a whole holds a higher share of actives than the screen did.
Potency means the concentration at half of the fitted maximal effect.

The test is described as follows: qHTS assay for MDR1-selective chemotherapeutics: Primary screen using the drug-selected MDR subline cells KB-V1. Further: nearly all actives have a fitted effect of over 60% in size. Particulars: KB-V1 MDR cells viability, CellTiter-Glo, 72 h; series mostly up to 46.1 µM. The text has this:
A prime difficulty in effectively treating cancer is the development of cellular resistance to multiple structurally unrelated anticancer drugs, a phenomenon known as multidrug resistance (MDR). […] Numerous strategies to overcome P-gp-mediated MDR have been explored, including the design of drugs that evade recognition and efflux, and development of inhibitors to block efflux and restore drug accumulation. […] An alternative approach is to exploit resistance by identifying drugs that target MDR cells over the non-resistant parental cells from which they were selected. […] The development of MDR1-selective agents represents a new strategy for resolving multidrug resistance, as it remains a long-standing clinical challenge for cancer chemotherapy.
Our goal is to identify compounds that selectively kill P-gp-expressing MDR cells. We will identify MDR1-selective compounds by comparing toxicity of compounds in the screening library against parental, drug-naive (KB-3-1) adenocarcinoma cells as well as their drug-selected MDR sub-line (KB-V1). The differential toxicity of compounds against these two cell lines will be used to identify MDR1-selective compounds, whose cytotoxicity is potentiated, rather than diminished, by P-gp expression. This assay will be utilized to conduct a quantitative high-throughput screen (qHTS) in collaboration with the NIH Chemical Genomics Center to identify selective agents, and probe hits arising from the screen will be validated using secondary assays and characterized through a well-established follow-up research program. This screen was run against the entire NCGC library collection of about 400,000 compounds.
NIH Molecular Libraries Probe Production Network [MLPCN]
NIH Chemical Genomics Center [NCGC]
PI: Michael Gottesman, National Cancer Institute, NIH
Briefly, 5 microL of media containing either KB-V1 cells (columns 1-2, 4-48) are dispensed into Greiner white, treated solid-bottom 1536-well assay plates (media-only control is added to column 3). Compounds are then transferred via Kalypsys pin tool equipped with 1536-pin array (10 nL slotted pins, V&P Scientific, San Diego, CA). Following addition of compound, the plates are incubated at 37 degrees C for 72 hours. CellTiter-Glo (2.5 µL/well) is then added, and the plates are read in a ViewLux reader (Perkin-Elmer, clear luminescence filter, 1 second exposure, 1x binning) following a 10 minute incubation. All cells are dispensed in DMEM phenol-red free media containing 10% FBS.
Library plates were screened starting from the lowest and proceeding to the highest concentration. Vehicle-only plates, with DMSO being pin-transferred to columns 5-48, will be inserted uniformly at the beginning and the end of each library in order to monitor and record any shifts in the background, which can be affected by reagent dispensers or loss in enzyme activity over time. Screening data will be corrected, normalized, and concentration-effect relationships will be derived by using publicly-available NCGC, NCATS curve fitting algorithms (http://ncgc.nih.gov/pub/openhts).
With `COC(=O)c1c(NC(=O)COC(=O)[C@@H](NS(=O)(=O)c2ccccc2)C(C)C)sc2c1CCC2`, the Potency was 14.6 µM (active).
Under `CCN1CCN(CCNC(=O)c2ccc3c(c2)NC(=O)/C(=C\c2cccc(Cl)c2)S3)CC1` stands “inactive”; under `COc1ccc(N2c3ccccc3CN(Cc3ccccc3)[C@@H](C)[C@H]2Cc2ccc(-c3ccccc3)cc2)cc1`, “inactive”; under `Cc1ccc(CNC(=O)Nc2nnc([C@H]3C[C@H](O)[C@@H](CO)O3)s2)cc1`, “inactive”.
As for `CC(C)c1ccc(NC(=O)c2cc(S(=O)(=O)N3CCc4ccccc4C3)ccc2F)cc1`, the Potency entry is “inactive”.
For `Cc1ccc(-c2nc3ccc(Cl)cn3c2Cc2ccccc2)cc1`, the Potency result is “inactive”.
Under `Cc1ccc(S(=O)(=O)c2nnn3c2nc(N2CCN(c4ccccc4F)CC2)c2cc(Cl)ccc23)cc1C` stands “inactive”.
Under `CN(C)c1nc(Nc2ccc(Cl)c(Cl)c2)nc(N(C)C)n1` stands “inactive”.
Under `CNC(=O)c1sc(Nc2ccc(OCc3ccccc3)cc2)nc1C` stands 8.2 µM (active).
`CCSc1ccccc1C(=O)NCc1ccc(OC)cc1`: the Potency was 20.6 µM (active).
Under `O=C1[C@H]2[C@@H](c3ccc(C(F)(F)F)cc3)N[C@]3(CCCN(Cc4ccc(Br)cc4)C3=O)[C@H]2C(=O)N1Cc1ccccc1` stands “inactive”; under `c1cc(-c2nn[nH]n2)ccc1CN1CCCCC1`, “inactive”; under `O=C(Nc1ccc(Cl)cn1)c1ccccc1-c1ccccc1`, “inactive”.
Under `Cc1ccc([C@H]2N[C@]3(CCCN(Cc4ccccc4)C3=O)[C@H]3C(=O)N(Cc4ccccc4)C(=O)[C@@H]23)cc1` stands “inactive”.
Under `COc1ccc([C@H]2N[C@]3(CCCN(CC4CCCCC4)C3=O)[C@H]3C(=O)N(C)C(=O)[C@@H]23)cc1` stands “inactive”; under `CCCC(=O)N1CCC1(C)C(=O)NCc1ccc(C(C)C)cc1` (stereo not drawn), “inactive”.
As to `COC(=O)c1ccc(Cn2c(SCC(=O)N(C)c3ccccc3)nc3ccccc32)cc1`, the Potency result is “inactive”.
For the compound `Cn1ccc(NC(=O)Nc2ccc(Cl)cc2)n1`, the Potency result is “inactive”.
Under `CN1C(=O)C(CC(N)=O)N(NC(=O)c2ccc(Cl)cc2)C1=S` (stereo not drawn) stands “inactive”.
Take `CCOCCCNCc1cc(Br)ccc1OCC`: the Potency result was “inactive”.
For `CCOC(=O)c1cccc(NC(=O)CCc2c(C)nc3ncnn3c2C)c1`, the Potency entry was “inactive”.
Under `O=c1[nH]c(CN2CCN(S(=O)(=O)c3ccc4c(c3)OCCO4)CC2)nc2sc3c(c12)CCCC3` stands “inactive”.
Under `CCOc1cc(-c2nc3cc(C)ccn3c2NCC2CCCO2)ccc1O` (stereo not drawn) stands 2.59 µM (active); under `COc1ccc(/C=C/c2ccccn2)cc1OC`, “inactive”.
With `COc1ccc(OC)c(C(=O)c2coc3ccc(OC)cc23)c1`, the Potency entry is “inactive”.
Under `Clc1ccc2nc(-c3ccccc3)nc(C(Cl)Cl)c2c1` stands 3.66 µM (active); under `COc1ccc(C(=O)Nc2onc3c2CCCC3)cc1`, “inactive”.
Under `COc1cc(-c2noc(C3CCCN(S(=O)(=O)c4cccc(Cl)c4)C3)n2)cc(OC)c1OC` (stereo not drawn) stands “inactive”; under `O=C(C1CCC1)N1CCN(c2ccccc2)CC1`, “inactive”; under `O=C(c1cccs1)N1CCN(Cc2ccc3c(c2)OCO3)CC1`, “inactive”.
Under `CC(C)CC(COCc1ccc(Cl)cc1)N1CCN(C(=O)c2ccc(C(F)(F)F)cc2)CCC1=O` (stereo not drawn) stands 20.6 µM (active); under `CCOC(=O)C1CCN(Cc2ccc(-c3ccccc3)cc2)CC1`, “inactive”.
Consider `Cc1c(Nc2cc(N3CCCC(C)C3)c3nonc3c2[N+](=O)[O-])c(=O)n(-c2ccccc2)n1C` (stereo not drawn), for which the Potency entry was “inactive”.
For `CNc1nccc(-c2ccc(Cl)cc2)c1C#N`, the Potency was 8.2 µM (active).
Under `Cc1cc(Cl)ccc1OCCCC(=O)Nc1cccc(-n2cnnn2)c1` stands “inactive”; under `COc1ccc(N2CCN(S(=O)(=O)c3ccc(-c4coc(C)n4)cc3)CC2)cc1`, “inactive”; under `CC(C)CNS(=O)(=O)c1ccc(CCC(=O)NCc2ccc(Cl)cc2)cc1`, “inactive”.
Under `O=C(COC(=O)c1ccccc1OCCOc1ccccc1)Nc1cccc(Br)c1` stands “inactive”.
Under `COc1ccc(C(=NN)c2ccc(OC)cc2)cc1` stands “inactive”; under `Cc1cc(C)cc(NS(=O)(=O)c2ccc(Oc3ncc(C(F)(F)F)cc3Cl)cc2)c1`, 16.4 µM (active).
As for `Cc1nnc(NC(=O)CSc2nc(C3CCCCC3)nc3ccccc23)s1`, the Potency entry was “inactive”.
Under `COC(=O)c1ccc2nc(-c3ccccc3)c(Cc3ccc(OC)cc3C)n2c1` stands 23.1 µM (active); under `CC1=NN(C(=O)c2ccc(Br)cc2)C(O)(c2ccccc2)C1` (stereo not drawn), “inactive”; under `O=c1[nH][nH]c2c1[C@H](c1ccc(Cl)cc1)O[C@H](CCc1ccccc1)C2`, “inactive”.
Under `CCCNC(=O)c1cc(C2CCCCN2C(=O)OC)on1` (stereo not drawn) stands “inactive”.
Under `CCCNS(=O)(=O)c1ccc(CCC(=O)N2CCCC2)cc1` stands “inactive”; under `C=CCn1c(SCc2csc(C)n2)nc2scc(-c3ccc(C)o3)c2c1=O`, 11.6 µM (active).
Turning to `CNc1cc(-c2c(OC)cccc2OC)ncn1`, the Potency result is “inactive”.
